Laboratory results published in PubChem BioAssay (NCI).
The panel holds about 79,000 compounds, 15% with a hit somewhere; the sample as a whole holds those more often. The source made the active and inactive calls. No stated cut-off is given here; in the data, active means growth inhibition above about 70%; inactive means the rest.

How the values were obtained:
[1] = NCI Yeast Anticancer Drug Screen. Data for the rad50 strain (AID 155);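 further: 0% = growth of vehicle-only cultures of the same strain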; conditions: S. cerevisiae rad50 strain growth inhibition; at 50.0 µM; hits give high values
Outline: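 Yeast carrying a defined DNA repair defect were exposed to test compounds, and growth was compared with vehicle-treated controls to give percent inhibition.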

[2] = NCI Yeast Anticancer Drug Screen. Data for the mec2-1 strain (AID 157); conditions: S. cerevisiae mec2-1 strain, at 50.0 µM, hits give high values
Outline: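 mec2-1 yeast strain, carrying an alteration in DNA damage repair or cell cycle control, was exposed to compounds; growth inhibition was measured relative to vehicle-treated controls.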

[3] = NCI Yeast Anticancer Drug Screen. Data for the sgs1 mgt1 strain (AID 161);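 further: 0% = growth of cultures given vehicle only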; conditions: S. cerevisiae sgs1 mgt1 strain, at 50.0 µM, hits give high values
Outline: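 Growth of a repair-deficient yeast mutant was monitored after compound treatment and expressed as inhibition relative to vehicle-treated cultures.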

[4] = NCI Yeast Anticancer Drug Screen. Data for the cln2 rad14 strain (AID 165);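 further: 0% = growth equal to vehicle treated cultures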; conditions: S. cerevisiae cln2 rad14 strain, at 50.0 µM, hits give high values
Outline: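 Yeast carrying cln2 and rad14 alterations (cell cycle control and DNA damage repair) were exposed to compounds. Growth inhibition was measured against vehicle-treated controls.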

[5] = NCI Yeast Anticancer Drug Screen. Data for the bub3 strain (AID 167); conditions: S. cerevisiae bub3 mutant strain, at 50.0 µM, hits give high values
Outline: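 Compounds were applied to a genetically altered yeast strain carrying a cell-cycle control defect. Growth inhibition was scored against vehicle-treated controls.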

[6] = NCI Yeast Anticancer Drug Screen. Data for the mlh1 rad18 strain (AID 175); conditions: S. cerevisiae mlh1 rad18 strain growth inhibition; at 50.0 µM; hits give high values
Outline: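 Growth inhibition of the yeast strain was measured after compound exposure and expressed relative to vehicle-treated controls. The strain carries defined defects in DNA damage repair.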

Measured: growth inhibition

N=N/C(=C\c1c(O)[nH]c2ccccc12)c1ccccc1
inactive: [1] -7.35% | [2] 13.6% | [3] 34.2% | [4] -35.2% | [5] 57.3% | [6] -8.75%

CCCCCCCCOCC1S(=O)(=O)OCCOS1(=O)=O
inactive: [1] -48.2% | [2] -17.6% | [3] -50.7% | [4] -53.8% | [5] -24.4% | [6] -2.3%

CC1(c2cccs2)C(=O)NC(=O)N1C(=O)CCl (stereo not drawn)
inactive: [1] 6.8% | [2] 4.55% | [3] -6.65% | [4] -2.75% | [5] 9.3% | [6] 5.55%

N#Cc1c2c(n3c1[nH]c(=O)c1ccccc13)CCCC2
inactive: [1] 24.4% | [2] 10% | [3] 23.9% | [4] 11.9% | [5] -2.8% | [6] 10.8%

O=c1[nH]c2cc(Cl)ccc2nc1/C(=N/Nc1ccccc1)C(O)c1ccco1 (stereo not drawn)
inactive: [1] 19.4% | [2] -15.7% | [3] -4.8% | [4] 5.85% | [5] 7.65% | [6] -54.4%

O=C(Nc1ccccc1C(=O)NCc1ccccc1)/C(=C/c1ccccc1)NC(=O)c1ccccc1
inactive: [1] 7.25% | [2] 6.9% | [3] -0.95% | [4] 4.05% | [5] 6.8% | [6] -34.7%

O=C(Cc1ccccc1)NN(Cc1ccccc1)Cc1ccccc1
inactive: [1] -14.8% | [2] -0.85% | [3] -2.95% | [4] -10.8% | [5] 23.9% | [6] 0.5%

Fc1c(F)c(F)c(Nc2c(F)c(F)c3c(F)c(F)c(F)c(F)c3c2F)c(F)c1F
inactive: [1] 1.15% | [2] 49.7% | [3] -16.3% | [4] -62.9% | [5] 2.9% | [6] 0.95%

O=[N+]([O-])c1ccc(NC(CO)C(O)C(O)C(O)CO)c([N+](=O)[O-])c1 (stereo not drawn)
inactive: [1] 12.3% | [2] -4.85% | [3] -0.85% | [4] -6.45% | [5] 3.2% | [6] -7.4%

CN1CCC(C[CH2][Sn]([c]2ccccc2)([c]2ccccc2)[c]2ccccc2)CC1
inactive: [1] 51.1% | [3] 50.7% | [4] 63% | [5] 49% | [6] 57.5%
active: [2] 99.3%

Nc1nc(SCC(=O)O)[nH]c(=O)c1NS(=O)(=O)c1ccccc1[N+](=O)[O-]
inactive: [1] 21.4% | [2] -4.1% | [3] -2.4% | [4] 23.1% | [5] 2.75% | [6] 5.6%

CC1=CCCCC1(C)/C(C)=N/Nc1ccc([N+](=O)[O-])cc1[N+](=O)[O-] (stereo not drawn)
inactive: [1] 2.05% | [2] 7.3% | [3] 2.8% | [4] 2.75% | [5] -1.4% | [6] -15.3%

CCOC(=O)/C=C(\N)c1ccccc1
inactive: [1] -7.8% | [2] -13.2% | [3] -15.6% | [4] -43.8% | [5] -30.4% | [6] -6.8%

Cc1ccc(-c2cnc3c(n2)c(=O)[nH]c(=O)n3C)cc1
inactive: [1] 29.5% | [2] 19.1% | [3] 20.5% | [4] 13.8% | [5] 17.4% | [6] 35.6%

CCC(C)C(NCc1ccccc1)C(=O)O (stereo not drawn)
inactive: [1] -8.75% | [2] 7.5% | [3] 26.9% | [4] -13.2% | [5] -18.4% | [6] -8.25%

CCCSc1nc2c(c(=O)n(C)c(=O)n2C)n1C
inactive: [1] 7.85% | [2] 15.2% | [3] 10.2% | [4] -9.3% | [5] 9.15% | [6] 6.5%

O=C(O)CCc1c(-c2ccccc2)c(-c2ccccc2)c2n1CCC2
inactive: [1] 49.5% | [2] 41% | [3] 56.5% | [4] -12.6% | [5] 33.9% | [6] 48.9%

CSC(=Nc1ccc([N+](=O)[O-])cc1C#N)NC(=O)c1ccccc1
inactive: [1] -28.2% | [2] -19.9% | [3] -29.1% | [4] -15.1% | [5] -16.8% | [6] 9.55%

CNC(=O)OCc1c(-c2ccccc2)c(-c2ccccc2)n(C)c1COC(=O)NC
inactive: [1] 37.6% | [2] 22.5% | [3] 51.7% | [4] 15.8% | [5] 33.2%
active: [6] 87.8%

CC(=O)N(Cl)c1ccc(N=Nc2ccccc2)cc1F
inactive: [1] 24.5% | [2] 15.1% | [3] 32.5% | [4] -9.7% | [5] -7.7% | [6] 6.8%

O=S(=O)(NC1CCC(CC2CCCCC2)CC1)c1ccccc1 (stereo not drawn)
active: [1] 81% | [5] 88.4% | [6] 82.5%
inactive: [2] 42% | [3] 47.5% | [4] 40%

COc1ccc(NC(=O)NCc2ccc(C)c(C)c2)cc1
inactive: [1] -0.8% | [2] 38.8% | [3] 22.3% | [4] -3.05% | [5] 20.1% | [6] 35%

Nc1cccc(C(=O)O)c1C(=O)O
inactive: [1] 19.7% | [2] 15.7% | [3] 25% | [4] -1.7% | [5] -4.2% | [6] 20.9%

Fc1cc(F)c2c(c1)Nc1cc(F)cc(F)c1S2
inactive: [1] 27.5% | [2] 21.6% | [3] 4.75% | [4] -13.6% | [5] 22.9% | [6] 12.7%

CSc1nc(N)c(C(N)=O)cc1C#N
inactive: [1] 5.45% | [2] 2.6% | [3] -5.4% | [4] -32.8% | [5] -16.6% | [6] 8.55%

Cc1cc(C23OC4COC(C)(C)OC4C2OC(C)(C)O3)nc2ccccc12 (stereo not drawn)
inactive: [1] -1.35% | [2] 13.6% | [3] 18.6% | [4] -22.1% | [5] 13.1% | [6] 23.6%

Cc1cc2c(c3ccccc13)Cc1ccccc1-2
inactive: [1] -5.65% | [2] 9.2% | [3] -7% | [4] 7.35% | [5] 15.4% | [6] -13.8%

N#Cc1c(N)[n+]([O-])c2c([n+]1[O-])CCCC2
inactive: [1] 11.4% | [2] 3.35% | [3] 7% | [4] -43.2% | [5] -14.8% | [6] -3.35%

O=C(c1ccccc1)c1cc[n+]([O-])cc1
inactive: [1] -5.6% | [2] -11.8% | [3] -18% | [4] -16.9% | [5] -8.7% | [6] 12.7%

CCOC(=O)c1c(C)c(C(C)=O)c2ccccn12
inactive: [1] -18.2% | [2] -17.4% | [3] -19.9% | [4] -26.6% | [5] 5.4% | [6] -2.7%

N#CS[C@@H]1CCC[C@H]1O
inactive: [1] -0.85% | [2] -6.25% | [3] -18.5% | [4] -18% | [5] 1.65% | [6] -20.1%

Cc1cc([N+](=O)[O-])cc(C)c1N
inactive: [1] 1.6% | [2] -11% | [3] 3.3% | [4] -15% | [5] -4.5% | [6] 7.15%

COc1cc(CCNC2=CC(=O)c3cccnc3C2=O)ccc1O
inactive: [1] 36.4% | [2] 24.1% | [3] 40.2% | [4] 11.8% | [5] 3.8% | [6] 48.2%

N#Cc1cc(Cl)ccc1N=Cc1c(Cl)cccc1Cl
inactive: [1] 19.4% | [2] 16.5% | [3] 39.4% | [4] 14.6% | [5] -6.55% | [6] 12.8%

Nc1ccccc1N=Cc1cc(F)ccc1[N+](=O)[O-]
inactive: [1] 0.05% | [2] 4.4% | [3] 28.2% | [4] -48.9% | [5] 4.4% | [6] 1.35%

O=c1nc2c(c(-c3ccc(Br)cc3)[nH]1)COC/C2=C\c1ccc(Br)cc1
inactive: [1] 31.1% | [2] 17.2% | [3] 35.8% | [4] 8% | [5] 18.1% | [6] 31.3%

COc1cc(OC)c2c(c1)OC(c1ccccc1)CC2=O (stereo not drawn)
inactive: [1] -3.3% | [2] 3.05% | [3] -18.2% | [4] 2.25% | [5] 13.8% | [6] 11.8%

CCCCSc1n[nH]c(C2CCC(=O)N2Cc2ccccc2)n1 (stereo not drawn)
inactive: [1] -14.8% | [2] -19.1% | [3] -0.8% | [4] -12.9% | [5] -3.5% | [6] -6%
